As usually defined, the inhibition is the relative decrease from the control value, in per cent.

Experiment [1] concerns the target Protein kinase C gamma type (Homo sapiens) (UniProt P05129). The conditions noted are these: at 1 µM.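 Further: each value is an averaged percent inhibition of the enzyme.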
Experiment [2] addresses T1, Protein kinase C iota type (Homo sapiens) (UniProt P41743).
T1 sequence (whole entry): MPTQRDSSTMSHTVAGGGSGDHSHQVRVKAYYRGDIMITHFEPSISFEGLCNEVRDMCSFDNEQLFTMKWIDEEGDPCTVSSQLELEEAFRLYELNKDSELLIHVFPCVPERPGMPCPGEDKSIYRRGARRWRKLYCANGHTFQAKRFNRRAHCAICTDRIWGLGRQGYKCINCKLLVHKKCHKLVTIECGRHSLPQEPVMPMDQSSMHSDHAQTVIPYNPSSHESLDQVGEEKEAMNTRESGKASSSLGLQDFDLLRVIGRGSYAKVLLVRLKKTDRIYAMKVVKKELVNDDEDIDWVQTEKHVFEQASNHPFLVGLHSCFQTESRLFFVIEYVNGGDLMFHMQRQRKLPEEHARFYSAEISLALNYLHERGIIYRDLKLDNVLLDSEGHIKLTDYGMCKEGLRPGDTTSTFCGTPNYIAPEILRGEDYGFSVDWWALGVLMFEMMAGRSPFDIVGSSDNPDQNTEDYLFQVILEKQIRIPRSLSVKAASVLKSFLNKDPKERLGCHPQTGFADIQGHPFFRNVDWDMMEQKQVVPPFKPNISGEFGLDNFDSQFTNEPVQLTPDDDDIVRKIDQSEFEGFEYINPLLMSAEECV
The conditions noted are these: at 0.1 µM.

Experiment [3] addresses T1, Protein kinase C iota type (Homo sapiens). The following applies: at 1 µM.
The target in experiment [4] is Protein kinase C theta type (Homo sapiens) (UniProt Q04759). The following applies: at 0.1 µM.
Protein kinase C theta type (Homo sapiens), sequence (Q04759 whole entry, looked up): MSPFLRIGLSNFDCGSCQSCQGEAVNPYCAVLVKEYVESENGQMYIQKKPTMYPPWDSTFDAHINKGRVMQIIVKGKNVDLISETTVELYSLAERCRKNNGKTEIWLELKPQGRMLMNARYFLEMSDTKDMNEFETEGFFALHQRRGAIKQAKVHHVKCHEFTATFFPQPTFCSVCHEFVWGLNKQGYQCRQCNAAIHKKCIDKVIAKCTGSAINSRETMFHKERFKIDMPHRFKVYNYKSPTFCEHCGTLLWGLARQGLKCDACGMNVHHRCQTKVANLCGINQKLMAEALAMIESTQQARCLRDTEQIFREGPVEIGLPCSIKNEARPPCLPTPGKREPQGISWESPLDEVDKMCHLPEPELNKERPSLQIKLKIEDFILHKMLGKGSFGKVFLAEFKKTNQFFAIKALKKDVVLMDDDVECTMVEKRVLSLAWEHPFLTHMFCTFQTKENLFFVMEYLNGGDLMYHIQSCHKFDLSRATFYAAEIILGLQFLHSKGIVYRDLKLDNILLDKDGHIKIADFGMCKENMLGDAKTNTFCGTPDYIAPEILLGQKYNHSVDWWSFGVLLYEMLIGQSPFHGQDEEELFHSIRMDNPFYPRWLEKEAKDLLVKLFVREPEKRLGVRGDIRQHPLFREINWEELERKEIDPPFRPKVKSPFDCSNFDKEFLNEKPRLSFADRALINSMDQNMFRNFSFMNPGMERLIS
For experiment [5] the target is unchanged. The following applies: at 1 µM.
In experiment [6] the target is Protein kinase C beta type (Homo sapiens) (UniProt P05771). The conditions noted are these: at 0.1 µM.
Protein kinase C beta type (Homo sapiens), sequence (P05771 2-671 limits assumed): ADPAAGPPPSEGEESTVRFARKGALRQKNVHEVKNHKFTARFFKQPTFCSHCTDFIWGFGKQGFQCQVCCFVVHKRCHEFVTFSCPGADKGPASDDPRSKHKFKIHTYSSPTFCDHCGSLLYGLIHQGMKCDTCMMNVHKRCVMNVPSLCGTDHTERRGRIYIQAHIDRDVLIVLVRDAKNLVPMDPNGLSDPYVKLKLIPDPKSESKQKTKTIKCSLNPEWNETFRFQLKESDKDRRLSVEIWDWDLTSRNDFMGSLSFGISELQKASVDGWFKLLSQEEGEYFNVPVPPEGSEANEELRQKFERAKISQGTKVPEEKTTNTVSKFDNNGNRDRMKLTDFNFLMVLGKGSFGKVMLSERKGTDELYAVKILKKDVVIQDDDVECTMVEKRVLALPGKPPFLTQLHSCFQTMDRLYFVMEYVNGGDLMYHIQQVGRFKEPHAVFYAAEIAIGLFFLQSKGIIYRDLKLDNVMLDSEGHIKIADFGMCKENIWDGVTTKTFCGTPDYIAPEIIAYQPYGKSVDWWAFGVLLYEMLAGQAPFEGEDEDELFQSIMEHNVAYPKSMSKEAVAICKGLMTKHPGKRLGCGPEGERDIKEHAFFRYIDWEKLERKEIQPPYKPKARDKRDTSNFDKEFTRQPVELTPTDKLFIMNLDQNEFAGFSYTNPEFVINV
Experiment [7] has the same target. The following applies: at 1 µM.
Experiment [8] deals with T2, Serine/threonine-protein kinase D1 (Homo sapiens) (UniProt Q15139).
T2 sequence (whole entry): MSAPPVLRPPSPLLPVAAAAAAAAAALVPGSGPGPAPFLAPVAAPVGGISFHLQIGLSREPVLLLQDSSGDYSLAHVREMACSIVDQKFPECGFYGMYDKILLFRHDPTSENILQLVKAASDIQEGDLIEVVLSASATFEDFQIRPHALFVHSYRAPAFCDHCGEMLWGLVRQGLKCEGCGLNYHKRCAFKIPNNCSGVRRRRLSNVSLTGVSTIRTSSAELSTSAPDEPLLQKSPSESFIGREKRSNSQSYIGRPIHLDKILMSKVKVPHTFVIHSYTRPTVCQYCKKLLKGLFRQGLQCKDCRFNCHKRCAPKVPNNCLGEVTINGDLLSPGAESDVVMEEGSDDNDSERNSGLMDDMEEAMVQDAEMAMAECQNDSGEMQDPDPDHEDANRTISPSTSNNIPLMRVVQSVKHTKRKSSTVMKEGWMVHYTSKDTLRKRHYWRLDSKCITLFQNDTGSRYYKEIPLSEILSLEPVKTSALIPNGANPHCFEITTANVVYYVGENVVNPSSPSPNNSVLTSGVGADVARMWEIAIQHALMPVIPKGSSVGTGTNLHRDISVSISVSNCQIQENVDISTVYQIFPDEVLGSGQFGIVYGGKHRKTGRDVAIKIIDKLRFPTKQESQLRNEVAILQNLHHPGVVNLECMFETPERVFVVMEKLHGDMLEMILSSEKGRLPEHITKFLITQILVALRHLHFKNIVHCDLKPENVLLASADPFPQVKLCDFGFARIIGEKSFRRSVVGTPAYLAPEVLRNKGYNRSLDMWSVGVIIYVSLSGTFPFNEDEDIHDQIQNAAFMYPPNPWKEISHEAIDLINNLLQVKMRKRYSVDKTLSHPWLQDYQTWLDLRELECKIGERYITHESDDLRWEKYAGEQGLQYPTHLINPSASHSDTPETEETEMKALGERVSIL
The following applies: at 0.1 µM.

The target of experiment [9] is T2, Serine/threonine-protein kinase D1 (Homo sapiens). The following applies: at 1 µM.
Experiment [10] has as its target T3, Serine/threonine-protein kinase D2 (Homo sapiens) (UniProt Q9BZL6).
T3 sequence (whole entry): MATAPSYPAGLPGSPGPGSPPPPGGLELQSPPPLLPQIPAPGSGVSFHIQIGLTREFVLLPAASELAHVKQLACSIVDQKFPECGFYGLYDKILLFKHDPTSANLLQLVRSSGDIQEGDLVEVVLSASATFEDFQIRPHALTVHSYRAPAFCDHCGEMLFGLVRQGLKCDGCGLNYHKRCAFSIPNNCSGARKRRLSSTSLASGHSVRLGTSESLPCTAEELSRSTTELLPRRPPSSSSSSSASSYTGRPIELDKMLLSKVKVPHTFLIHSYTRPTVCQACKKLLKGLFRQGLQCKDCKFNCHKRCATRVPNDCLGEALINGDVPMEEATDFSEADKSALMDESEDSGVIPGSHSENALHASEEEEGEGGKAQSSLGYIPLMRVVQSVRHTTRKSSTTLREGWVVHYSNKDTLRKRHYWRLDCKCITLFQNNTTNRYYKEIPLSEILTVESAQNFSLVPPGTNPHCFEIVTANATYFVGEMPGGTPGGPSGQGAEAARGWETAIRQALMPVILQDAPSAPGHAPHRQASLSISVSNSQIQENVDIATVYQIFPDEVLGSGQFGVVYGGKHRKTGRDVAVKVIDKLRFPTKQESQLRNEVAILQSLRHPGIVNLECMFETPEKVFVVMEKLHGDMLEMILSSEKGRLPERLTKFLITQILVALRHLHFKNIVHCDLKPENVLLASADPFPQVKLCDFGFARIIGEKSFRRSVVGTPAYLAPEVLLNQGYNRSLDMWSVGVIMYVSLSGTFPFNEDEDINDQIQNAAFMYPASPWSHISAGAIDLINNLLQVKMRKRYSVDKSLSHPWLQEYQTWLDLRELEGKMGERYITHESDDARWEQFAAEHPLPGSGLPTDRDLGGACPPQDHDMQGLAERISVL
The conditions noted are these: at 0.1 µM.

The target in experiment [11] is T3, Serine/threonine-protein kinase D2 (Homo sapiens). The following applies: at 1 µM.
Experiment [12] concerns the target T4, Serine/threonine-protein kinase D3 (Homo sapiens) (UniProt O94806).
T4 sequence (whole entry): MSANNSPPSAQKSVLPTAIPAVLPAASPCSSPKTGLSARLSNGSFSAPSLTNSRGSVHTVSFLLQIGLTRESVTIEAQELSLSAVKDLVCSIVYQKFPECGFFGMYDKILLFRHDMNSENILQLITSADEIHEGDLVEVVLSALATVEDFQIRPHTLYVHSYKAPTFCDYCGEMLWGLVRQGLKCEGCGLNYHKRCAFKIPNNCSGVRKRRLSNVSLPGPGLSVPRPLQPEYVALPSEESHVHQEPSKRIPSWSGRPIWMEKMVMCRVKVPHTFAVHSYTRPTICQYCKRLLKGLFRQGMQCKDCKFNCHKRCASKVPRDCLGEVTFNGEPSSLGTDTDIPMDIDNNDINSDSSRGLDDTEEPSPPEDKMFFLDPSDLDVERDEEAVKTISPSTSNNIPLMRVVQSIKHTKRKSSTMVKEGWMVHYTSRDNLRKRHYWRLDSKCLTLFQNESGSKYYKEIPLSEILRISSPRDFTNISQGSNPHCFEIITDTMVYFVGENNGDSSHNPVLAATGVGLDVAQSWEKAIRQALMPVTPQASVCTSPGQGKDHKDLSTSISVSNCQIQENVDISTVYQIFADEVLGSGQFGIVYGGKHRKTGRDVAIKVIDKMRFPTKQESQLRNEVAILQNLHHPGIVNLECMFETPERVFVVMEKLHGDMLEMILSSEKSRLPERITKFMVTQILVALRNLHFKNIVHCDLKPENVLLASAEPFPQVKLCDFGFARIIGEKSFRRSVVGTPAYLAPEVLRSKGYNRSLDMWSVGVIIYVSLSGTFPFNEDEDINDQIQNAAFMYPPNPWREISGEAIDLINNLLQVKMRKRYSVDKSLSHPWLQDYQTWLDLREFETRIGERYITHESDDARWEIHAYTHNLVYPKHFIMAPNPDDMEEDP
The following applies: at 0.1 µM.

Experiment [13] concerns the target T4, Serine/threonine-protein kinase D3 (Homo sapiens). The following applies: at 1 µM.
In experiment [14] the target is T5, cGMP-dependent protein kinase 1 (Homo sapiens) (UniProt Q13976).
T5 sequence (whole entry): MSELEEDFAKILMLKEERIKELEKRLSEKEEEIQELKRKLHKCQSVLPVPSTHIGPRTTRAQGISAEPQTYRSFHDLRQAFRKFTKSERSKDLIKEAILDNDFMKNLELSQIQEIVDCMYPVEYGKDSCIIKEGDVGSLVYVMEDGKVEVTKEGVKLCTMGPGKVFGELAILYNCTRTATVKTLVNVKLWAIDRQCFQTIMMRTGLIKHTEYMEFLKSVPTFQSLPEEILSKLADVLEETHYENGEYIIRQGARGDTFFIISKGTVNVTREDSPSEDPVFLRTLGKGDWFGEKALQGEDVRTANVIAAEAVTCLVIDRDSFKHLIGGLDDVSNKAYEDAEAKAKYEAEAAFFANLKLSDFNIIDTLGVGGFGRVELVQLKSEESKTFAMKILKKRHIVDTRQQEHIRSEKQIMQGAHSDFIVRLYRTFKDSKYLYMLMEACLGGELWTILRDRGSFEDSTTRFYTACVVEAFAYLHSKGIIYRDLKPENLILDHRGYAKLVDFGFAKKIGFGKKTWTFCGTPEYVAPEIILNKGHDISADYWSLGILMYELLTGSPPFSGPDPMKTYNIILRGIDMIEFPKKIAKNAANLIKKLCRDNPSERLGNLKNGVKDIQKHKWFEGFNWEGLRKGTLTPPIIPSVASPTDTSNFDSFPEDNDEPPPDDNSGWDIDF
The following applies: at 0.1 µM.

In experiment [15] the target is T5, cGMP-dependent protein kinase 1 (Homo sapiens). The conditions noted are these: at 1 µM.
For experiment [16], the target named is T6, cGMP-dependent protein kinase 2 (Homo sapiens) (UniProt Q13237).
T6 sequence (whole entry): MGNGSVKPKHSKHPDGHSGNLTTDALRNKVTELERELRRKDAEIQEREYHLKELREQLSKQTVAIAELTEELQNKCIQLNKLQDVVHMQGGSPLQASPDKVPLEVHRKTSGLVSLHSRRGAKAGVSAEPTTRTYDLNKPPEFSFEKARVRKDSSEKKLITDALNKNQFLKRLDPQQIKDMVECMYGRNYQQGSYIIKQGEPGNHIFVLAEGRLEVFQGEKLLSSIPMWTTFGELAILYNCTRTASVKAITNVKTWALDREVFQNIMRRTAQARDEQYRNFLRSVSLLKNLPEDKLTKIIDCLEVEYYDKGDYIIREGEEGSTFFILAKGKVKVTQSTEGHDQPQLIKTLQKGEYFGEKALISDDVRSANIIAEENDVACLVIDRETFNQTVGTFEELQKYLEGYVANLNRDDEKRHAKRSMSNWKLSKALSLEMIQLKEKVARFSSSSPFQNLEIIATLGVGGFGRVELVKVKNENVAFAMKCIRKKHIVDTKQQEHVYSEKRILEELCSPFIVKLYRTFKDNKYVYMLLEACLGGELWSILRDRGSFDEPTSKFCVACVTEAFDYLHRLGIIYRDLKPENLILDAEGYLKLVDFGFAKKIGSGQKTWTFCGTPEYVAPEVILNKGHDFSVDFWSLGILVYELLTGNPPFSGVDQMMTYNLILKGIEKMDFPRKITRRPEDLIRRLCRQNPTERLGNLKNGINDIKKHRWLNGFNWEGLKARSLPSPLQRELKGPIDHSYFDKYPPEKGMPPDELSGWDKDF
The following applies: at 0.1 µM.

For experiment [17], the target named is T6, cGMP-dependent protein kinase 2 (Homo sapiens). The conditions noted are these: at 1 µM.
Experiment [18] concerns the target T7, cAMP-dependent protein kinase catalytic subunit PRKX (Homo sapiens) (UniProt P51817).
T7 sequence (whole entry): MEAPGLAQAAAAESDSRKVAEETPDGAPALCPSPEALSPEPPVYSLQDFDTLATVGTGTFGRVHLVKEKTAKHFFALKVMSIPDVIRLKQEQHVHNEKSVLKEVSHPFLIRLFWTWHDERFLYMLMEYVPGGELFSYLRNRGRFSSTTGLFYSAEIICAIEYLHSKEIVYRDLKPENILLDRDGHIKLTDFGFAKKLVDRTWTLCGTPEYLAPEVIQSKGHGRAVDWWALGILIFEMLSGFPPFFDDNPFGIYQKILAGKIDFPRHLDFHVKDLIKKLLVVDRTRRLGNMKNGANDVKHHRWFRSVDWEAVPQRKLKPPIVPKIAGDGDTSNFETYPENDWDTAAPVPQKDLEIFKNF
The conditions noted are these: at 0.1 µM.

Experiment [19] concerns the target T7, cAMP-dependent protein kinase catalytic subunit PRKX (Homo sapiens). The conditions noted are these: at 1 µM.
For experiment [20], the target named is Rho-associated protein kinase 1 (Homo sapiens) (UniProt Q13464). The conditions noted are these: at 0.1 µM.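 Further: values are mean percent inhibition of ROCK1.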
Rho-associated protein kinase 1 (Homo sapiens), sequence (Q13464 2-1354 limits assumed): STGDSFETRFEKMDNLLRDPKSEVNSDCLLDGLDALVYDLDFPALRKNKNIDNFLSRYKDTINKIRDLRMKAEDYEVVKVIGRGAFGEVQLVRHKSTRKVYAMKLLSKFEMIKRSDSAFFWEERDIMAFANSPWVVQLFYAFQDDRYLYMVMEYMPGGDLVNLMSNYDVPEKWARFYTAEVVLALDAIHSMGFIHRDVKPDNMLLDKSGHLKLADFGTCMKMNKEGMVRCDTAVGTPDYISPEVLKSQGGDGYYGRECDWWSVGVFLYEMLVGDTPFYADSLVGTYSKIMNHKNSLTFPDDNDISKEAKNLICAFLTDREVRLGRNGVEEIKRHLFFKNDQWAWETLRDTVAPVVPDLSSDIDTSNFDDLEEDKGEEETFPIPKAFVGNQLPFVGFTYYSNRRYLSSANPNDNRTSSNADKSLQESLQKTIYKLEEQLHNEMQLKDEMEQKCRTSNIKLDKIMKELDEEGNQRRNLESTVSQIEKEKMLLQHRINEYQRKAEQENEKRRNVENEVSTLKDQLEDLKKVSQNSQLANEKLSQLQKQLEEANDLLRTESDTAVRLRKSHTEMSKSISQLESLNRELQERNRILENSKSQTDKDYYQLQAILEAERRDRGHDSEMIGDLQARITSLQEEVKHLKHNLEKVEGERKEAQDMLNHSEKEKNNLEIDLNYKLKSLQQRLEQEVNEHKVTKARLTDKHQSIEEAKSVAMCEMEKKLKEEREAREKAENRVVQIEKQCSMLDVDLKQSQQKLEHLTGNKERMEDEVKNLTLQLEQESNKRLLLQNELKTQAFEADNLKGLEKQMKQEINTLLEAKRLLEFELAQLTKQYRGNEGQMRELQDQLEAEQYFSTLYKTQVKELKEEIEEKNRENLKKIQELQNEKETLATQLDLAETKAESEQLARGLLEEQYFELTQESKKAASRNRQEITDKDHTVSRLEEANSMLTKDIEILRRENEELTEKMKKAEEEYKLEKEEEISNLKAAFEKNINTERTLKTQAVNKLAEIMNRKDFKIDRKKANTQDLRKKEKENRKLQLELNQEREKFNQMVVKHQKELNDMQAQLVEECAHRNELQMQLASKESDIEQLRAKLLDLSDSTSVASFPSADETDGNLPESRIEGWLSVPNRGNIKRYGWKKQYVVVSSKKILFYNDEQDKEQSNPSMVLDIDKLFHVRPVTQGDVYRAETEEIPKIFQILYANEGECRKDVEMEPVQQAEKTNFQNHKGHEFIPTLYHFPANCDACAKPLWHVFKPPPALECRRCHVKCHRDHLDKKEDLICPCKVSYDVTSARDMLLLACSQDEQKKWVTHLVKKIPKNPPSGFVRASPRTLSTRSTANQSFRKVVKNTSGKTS

Regarding `O=C(Nc1n[nH]c2nc(-c3ccc(O)cc3)c(Br)cc12)C1CC1`, the inhibition in experiment [1] is 48.1%; in experiment [2], 5.33%; in experiment [3] it was 19.2%; in experiment [4], 7.68%; in [5] it was 33.2%; in experiment [6] it was 19%. In addition, the inhibition worked out at 57.6% in [7]; 4.47% in experiment [8]; 7.7% in experiment [9]; 6.19% in [10]; 5.92% in [11]; 5.64% in experiment [12]. Further, the inhibition in experiment [13] came to 6.49%; in experiment [14], 3.5%; in [15] it was 6.22%; in experiment [16] it was 5.14%; in experiment [17], 27.8%; in experiment [18], 3.04%. Further, the values for the inhibition in [19] and in experiment [20] were 4.28% and 0.72%, respectively.

For the origin of these results see ChEMBL document CHEMBL1961873, “Compounds: GSK PKIS; Assays: Nanosyn kinase panel” (2012).
